# Test results published in ChEMBL document CHEMBL1961873, “Compounds: GSK PKIS; Assays: Nanosyn kinase panel” (2012).
# Tests used:
# [1] = biological target: Sphingosine kinase 1 (Homo sapiens) (UniProt Q9NYA1); settings: at 1 µM;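 also: mean SPHK1 inhibition value reported from the GSK PKIS kinase panel screen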
# [2] = biological target: T1, Sphingosine kinase 2 (Homo sapiens) (UniProt Q9NRA0); settings: at 0.1 µM
# T1 sequence (whole entry): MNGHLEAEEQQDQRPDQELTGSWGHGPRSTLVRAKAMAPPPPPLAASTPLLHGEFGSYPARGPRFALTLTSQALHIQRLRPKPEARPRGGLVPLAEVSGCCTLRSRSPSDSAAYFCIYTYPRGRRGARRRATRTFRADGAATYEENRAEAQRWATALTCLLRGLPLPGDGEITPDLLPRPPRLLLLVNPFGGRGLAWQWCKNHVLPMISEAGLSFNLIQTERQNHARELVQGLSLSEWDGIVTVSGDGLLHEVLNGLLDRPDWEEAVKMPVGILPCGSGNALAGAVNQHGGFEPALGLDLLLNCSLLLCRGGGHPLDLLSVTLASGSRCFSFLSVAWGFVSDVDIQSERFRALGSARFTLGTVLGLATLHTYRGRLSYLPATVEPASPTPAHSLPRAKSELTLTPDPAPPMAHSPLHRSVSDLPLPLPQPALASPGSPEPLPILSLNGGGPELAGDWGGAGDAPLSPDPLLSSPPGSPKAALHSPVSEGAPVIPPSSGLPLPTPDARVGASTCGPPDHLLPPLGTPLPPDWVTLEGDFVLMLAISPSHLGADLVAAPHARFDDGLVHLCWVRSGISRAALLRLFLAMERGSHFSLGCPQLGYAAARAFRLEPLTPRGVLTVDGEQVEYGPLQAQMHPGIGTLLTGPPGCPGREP
# [3] = biological target: T1, Sphingosine kinase 2 (Homo sapiens); settings: at 1 µM
# [4] = biological target: Casein kinase II subunit alpha (Homo sapiens) (UniProt P68400); settings: at 0.1 µM
# [5] = biological target: Casein kinase II subunit alpha (Homo sapiens) (UniProt P68400); settings: at 1 µM
# [6] = biological target: T2, Inhibitor of nuclear factor kappa-B kinase subunit alpha (Homo sapiens) (UniProt O15111); settings: at 0.1 µM
# T2 sequence (whole entry): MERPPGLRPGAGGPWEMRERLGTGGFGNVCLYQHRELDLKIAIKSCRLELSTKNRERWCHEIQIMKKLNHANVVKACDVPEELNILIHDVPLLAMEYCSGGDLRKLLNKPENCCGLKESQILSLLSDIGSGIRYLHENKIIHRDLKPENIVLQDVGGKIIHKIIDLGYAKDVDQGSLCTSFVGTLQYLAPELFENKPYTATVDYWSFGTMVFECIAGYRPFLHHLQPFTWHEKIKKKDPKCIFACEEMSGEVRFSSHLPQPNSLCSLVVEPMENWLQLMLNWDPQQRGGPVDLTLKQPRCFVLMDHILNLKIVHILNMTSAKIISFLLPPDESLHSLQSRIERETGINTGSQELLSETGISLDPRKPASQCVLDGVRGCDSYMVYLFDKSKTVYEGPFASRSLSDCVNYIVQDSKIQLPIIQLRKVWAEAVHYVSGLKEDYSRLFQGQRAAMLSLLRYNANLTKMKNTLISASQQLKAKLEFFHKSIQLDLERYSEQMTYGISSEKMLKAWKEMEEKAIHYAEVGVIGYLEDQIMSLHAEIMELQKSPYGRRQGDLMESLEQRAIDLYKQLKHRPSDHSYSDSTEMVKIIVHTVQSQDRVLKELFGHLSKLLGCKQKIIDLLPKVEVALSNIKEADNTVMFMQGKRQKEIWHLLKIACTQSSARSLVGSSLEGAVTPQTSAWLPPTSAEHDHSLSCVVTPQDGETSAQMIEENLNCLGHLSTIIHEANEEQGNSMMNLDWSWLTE
# [7] = biological target: T2, Inhibitor of nuclear factor kappa-B kinase subunit alpha (Homo sapiens); settings: at 1 µM
# [8] = biological target: T3, Inhibitor of nuclear factor kappa-B kinase subunit beta (Homo sapiens) (UniProt O14920); settings: at 0.1 µM
# T3 sequence (whole entry): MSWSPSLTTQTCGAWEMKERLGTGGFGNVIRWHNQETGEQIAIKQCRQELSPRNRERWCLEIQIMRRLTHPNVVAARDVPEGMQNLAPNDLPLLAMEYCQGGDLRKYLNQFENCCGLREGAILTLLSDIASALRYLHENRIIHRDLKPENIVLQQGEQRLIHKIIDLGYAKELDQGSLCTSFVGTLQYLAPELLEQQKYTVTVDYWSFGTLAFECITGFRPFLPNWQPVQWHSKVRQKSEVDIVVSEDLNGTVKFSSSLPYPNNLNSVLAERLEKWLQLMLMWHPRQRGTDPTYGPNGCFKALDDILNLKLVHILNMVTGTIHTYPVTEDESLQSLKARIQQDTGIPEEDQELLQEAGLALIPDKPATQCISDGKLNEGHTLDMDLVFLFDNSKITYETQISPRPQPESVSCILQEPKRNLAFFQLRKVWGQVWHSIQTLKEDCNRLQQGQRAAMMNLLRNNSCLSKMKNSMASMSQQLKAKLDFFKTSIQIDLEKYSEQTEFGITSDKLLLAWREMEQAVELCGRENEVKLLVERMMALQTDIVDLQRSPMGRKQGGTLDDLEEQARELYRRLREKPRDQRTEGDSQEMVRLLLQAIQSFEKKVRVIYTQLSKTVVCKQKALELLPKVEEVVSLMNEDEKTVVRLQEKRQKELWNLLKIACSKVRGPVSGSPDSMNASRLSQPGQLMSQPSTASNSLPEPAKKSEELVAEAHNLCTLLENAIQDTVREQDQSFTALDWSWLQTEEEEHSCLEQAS
# [9] = biological target: T3, Inhibitor of nuclear factor kappa-B kinase subunit beta (Homo sapiens); settings: at 1 µM
# [10] = biological target: T4, Inhibitor of nuclear factor kappa-B kinase subunit epsilon (Homo sapiens) (UniProt Q14164); settings: at 0.1 µM
# T4 sequence (whole entry): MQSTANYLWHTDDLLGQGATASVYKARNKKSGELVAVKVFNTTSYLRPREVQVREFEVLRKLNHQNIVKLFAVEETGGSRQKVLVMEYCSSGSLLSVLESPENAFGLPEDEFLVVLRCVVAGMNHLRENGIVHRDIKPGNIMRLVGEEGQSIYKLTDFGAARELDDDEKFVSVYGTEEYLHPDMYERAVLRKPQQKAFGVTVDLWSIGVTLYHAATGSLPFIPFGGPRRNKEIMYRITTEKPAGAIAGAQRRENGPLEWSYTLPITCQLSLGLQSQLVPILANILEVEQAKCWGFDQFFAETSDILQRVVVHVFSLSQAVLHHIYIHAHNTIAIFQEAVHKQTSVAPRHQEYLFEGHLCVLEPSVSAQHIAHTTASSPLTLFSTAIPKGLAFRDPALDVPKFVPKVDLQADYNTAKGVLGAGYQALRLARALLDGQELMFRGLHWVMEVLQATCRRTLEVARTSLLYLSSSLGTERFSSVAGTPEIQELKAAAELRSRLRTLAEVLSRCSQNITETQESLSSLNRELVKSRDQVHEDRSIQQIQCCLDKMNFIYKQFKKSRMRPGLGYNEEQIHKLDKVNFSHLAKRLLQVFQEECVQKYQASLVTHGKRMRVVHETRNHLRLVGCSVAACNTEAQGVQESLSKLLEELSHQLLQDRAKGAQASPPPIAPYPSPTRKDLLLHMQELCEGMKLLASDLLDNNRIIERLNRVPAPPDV
# [11] = biological target: T4, Inhibitor of nuclear factor kappa-B kinase subunit epsilon (Homo sapiens); settings: at 1 µM
# [12] = biological target: T5, Serine/threonine-protein kinase Nek1 (Homo sapiens) (UniProt Q96PY6); settings: at 0.1 µM
# T5 sequence (whole entry): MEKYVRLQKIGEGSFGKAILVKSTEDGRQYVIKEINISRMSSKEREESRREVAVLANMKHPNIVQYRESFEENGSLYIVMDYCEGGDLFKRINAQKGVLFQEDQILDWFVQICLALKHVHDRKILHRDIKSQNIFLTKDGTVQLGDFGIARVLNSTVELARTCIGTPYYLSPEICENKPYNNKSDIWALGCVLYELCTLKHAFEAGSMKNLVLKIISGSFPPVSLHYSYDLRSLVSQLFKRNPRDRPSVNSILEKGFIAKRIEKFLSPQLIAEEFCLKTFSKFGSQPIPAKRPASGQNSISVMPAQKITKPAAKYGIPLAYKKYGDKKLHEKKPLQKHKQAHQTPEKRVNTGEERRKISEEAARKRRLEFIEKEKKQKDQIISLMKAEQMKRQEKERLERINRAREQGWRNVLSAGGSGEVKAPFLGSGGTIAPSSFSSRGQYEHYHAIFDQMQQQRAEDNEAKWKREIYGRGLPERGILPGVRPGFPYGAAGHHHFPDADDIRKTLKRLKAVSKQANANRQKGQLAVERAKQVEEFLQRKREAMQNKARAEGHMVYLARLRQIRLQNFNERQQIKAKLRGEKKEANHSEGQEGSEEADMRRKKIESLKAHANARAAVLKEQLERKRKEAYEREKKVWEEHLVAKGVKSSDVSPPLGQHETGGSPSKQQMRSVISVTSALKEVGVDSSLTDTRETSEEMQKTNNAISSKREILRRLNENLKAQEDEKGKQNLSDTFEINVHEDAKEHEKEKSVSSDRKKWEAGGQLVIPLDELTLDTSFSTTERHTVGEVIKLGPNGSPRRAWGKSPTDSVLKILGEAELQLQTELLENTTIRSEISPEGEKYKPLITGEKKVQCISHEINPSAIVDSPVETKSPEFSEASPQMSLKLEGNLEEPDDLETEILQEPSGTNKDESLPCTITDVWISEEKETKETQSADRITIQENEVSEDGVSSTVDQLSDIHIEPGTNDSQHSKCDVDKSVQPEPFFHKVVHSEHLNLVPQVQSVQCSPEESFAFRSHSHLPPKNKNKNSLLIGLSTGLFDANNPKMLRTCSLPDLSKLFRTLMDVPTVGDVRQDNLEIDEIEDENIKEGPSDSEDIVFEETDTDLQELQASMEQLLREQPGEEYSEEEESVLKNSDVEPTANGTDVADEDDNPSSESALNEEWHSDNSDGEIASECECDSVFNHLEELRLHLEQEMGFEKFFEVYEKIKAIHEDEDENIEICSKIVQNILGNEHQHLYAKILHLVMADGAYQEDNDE
# [13] = biological target: T5, Serine/threonine-protein kinase Nek1 (Homo sapiens); settings: at 1 µM
# [14] = biological target: T6, Serine/threonine-protein kinase Nek2 (Homo sapiens) (UniProt P51955); settings: at 0.1 µM
# T6 sequence (whole entry): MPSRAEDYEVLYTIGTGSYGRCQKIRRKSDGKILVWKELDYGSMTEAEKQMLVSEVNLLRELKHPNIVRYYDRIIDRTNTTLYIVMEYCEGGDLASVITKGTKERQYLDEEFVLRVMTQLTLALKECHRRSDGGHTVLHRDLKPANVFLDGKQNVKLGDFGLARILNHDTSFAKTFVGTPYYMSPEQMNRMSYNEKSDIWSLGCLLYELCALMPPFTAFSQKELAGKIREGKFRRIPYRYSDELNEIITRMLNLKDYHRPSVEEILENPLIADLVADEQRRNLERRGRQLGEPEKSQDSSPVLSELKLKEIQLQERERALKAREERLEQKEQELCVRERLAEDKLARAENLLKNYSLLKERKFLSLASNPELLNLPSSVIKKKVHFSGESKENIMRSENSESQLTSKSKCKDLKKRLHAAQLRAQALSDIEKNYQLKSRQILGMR
# [15] = biological target: T6, Serine/threonine-protein kinase Nek2 (Homo sapiens); settings: at 1 µM
# [16] = biological target: Serine/threonine-protein kinase Nek6 (Homo sapiens) (UniProt Q9HC98); settings: at 0.1 µM
# [17] = biological target: Serine/threonine-protein kinase Nek6 (Homo sapiens) (UniProt Q9HC98); settings: at 1 µM
# [18] = biological target: Serine/threonine-protein kinase Nek7 (Homo sapiens) (UniProt Q8TDX7); settings: at 0.1 µM
# [19] = biological target: Serine/threonine-protein kinase Nek7 (Homo sapiens) (UniProt Q8TDX7); settings: at 1 µM
# [20] = biological target: T7, Serine/threonine-protein kinase Nek9 (Homo sapiens) (UniProt Q8TD19); settings: at 0.1 µM;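 also: reported value is the mean percent inhibition of NEK9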
# T7 sequence (whole entry): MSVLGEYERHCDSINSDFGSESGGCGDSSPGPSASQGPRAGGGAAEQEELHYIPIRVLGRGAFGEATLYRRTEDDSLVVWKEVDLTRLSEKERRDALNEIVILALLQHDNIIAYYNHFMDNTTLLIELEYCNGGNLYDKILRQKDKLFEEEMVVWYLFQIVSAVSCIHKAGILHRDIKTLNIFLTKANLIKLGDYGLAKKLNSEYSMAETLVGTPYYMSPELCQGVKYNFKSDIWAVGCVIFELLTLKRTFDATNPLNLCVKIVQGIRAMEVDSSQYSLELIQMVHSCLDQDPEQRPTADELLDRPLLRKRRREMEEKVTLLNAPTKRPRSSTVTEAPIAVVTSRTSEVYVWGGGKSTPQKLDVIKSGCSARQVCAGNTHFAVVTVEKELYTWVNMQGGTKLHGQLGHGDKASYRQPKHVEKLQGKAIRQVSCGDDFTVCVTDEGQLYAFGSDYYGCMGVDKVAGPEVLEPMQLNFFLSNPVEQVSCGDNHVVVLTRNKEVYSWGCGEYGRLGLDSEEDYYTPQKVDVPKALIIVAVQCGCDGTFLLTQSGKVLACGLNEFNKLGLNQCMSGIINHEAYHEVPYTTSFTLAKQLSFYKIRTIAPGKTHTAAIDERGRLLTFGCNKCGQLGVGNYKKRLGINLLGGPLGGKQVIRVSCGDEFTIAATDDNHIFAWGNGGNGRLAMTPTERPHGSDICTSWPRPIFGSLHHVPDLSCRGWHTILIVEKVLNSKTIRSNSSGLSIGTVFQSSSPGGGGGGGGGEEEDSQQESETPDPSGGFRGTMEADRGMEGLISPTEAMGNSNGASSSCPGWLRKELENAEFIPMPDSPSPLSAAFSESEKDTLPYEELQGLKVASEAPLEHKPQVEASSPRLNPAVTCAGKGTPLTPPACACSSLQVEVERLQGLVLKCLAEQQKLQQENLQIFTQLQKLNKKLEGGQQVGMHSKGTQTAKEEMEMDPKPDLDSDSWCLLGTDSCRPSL
# Serine/threonine-protein kinase Nek6 (Homo sapiens), sequence (Q9HC98 whole entry): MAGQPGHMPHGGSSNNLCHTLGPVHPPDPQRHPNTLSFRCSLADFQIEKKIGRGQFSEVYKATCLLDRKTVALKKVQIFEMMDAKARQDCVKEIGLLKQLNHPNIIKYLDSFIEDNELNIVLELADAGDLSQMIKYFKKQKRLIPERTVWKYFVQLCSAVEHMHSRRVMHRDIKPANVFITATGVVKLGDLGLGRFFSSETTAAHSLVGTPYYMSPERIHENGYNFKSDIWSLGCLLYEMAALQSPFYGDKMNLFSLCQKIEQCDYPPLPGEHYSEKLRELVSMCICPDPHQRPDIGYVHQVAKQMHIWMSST
# Serine/threonine-protein kinase Nek7 (Homo sapiens), sequence (Q8TDX7 whole entry, looked up): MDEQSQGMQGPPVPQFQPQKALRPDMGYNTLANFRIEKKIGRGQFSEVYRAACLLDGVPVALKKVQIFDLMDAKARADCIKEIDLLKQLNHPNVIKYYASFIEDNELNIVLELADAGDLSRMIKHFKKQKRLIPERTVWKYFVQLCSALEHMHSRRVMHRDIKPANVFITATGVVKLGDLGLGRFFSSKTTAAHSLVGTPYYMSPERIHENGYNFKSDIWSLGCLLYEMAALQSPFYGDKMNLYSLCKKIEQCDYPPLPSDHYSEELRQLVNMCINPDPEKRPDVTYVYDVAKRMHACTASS
# Casein kinase II subunit alpha (Homo sapiens), sequence (P68400 whole entry, looked up): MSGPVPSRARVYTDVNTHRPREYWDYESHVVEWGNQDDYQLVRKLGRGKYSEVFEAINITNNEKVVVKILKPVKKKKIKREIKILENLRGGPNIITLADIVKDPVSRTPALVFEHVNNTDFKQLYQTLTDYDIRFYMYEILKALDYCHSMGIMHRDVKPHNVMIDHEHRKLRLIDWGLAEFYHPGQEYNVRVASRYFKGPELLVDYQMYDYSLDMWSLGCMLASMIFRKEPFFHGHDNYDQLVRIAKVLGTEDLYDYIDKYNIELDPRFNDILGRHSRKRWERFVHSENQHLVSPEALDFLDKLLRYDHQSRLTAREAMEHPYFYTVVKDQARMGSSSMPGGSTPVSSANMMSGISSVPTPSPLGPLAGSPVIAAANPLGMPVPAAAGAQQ
# Sphingosine kinase 1 (Homo sapiens), sequence (Q9NYA1 whole entry): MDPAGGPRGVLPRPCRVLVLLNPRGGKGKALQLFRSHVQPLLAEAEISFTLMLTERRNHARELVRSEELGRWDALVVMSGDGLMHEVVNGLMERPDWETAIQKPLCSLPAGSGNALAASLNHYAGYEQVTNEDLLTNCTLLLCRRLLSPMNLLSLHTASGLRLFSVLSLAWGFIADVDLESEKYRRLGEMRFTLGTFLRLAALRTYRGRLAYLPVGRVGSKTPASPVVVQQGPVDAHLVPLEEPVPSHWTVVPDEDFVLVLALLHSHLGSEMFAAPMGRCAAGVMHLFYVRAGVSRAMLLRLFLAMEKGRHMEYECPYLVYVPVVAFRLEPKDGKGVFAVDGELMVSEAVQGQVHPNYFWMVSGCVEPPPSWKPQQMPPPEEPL
smiles,measurement,setting,value
NS(=O)(=O)c1ccc(N/N=C2\C(=O)Nc3cccc(CCc4ccncc4)c32)cc1,inhibition,[1],3.16%
same,inhibition,[2],0%
same,inhibition,[3],-4.51%
same,inhibition,[4],5.35%
same,inhibition,[5],2.3%
same,inhibition,[6],-0.34%
same,inhibition,[7],1.3%
same,inhibition,[8],0.73%
same,inhibition,[9],-2.12%
same,inhibition,[10],-0.26%
same,inhibition,[11],3.03%
same,inhibition,[12],2.1%
same,inhibition,[13],1.7%
same,inhibition,[14],1.25%
same,inhibition,[15],0.63%
same,inhibition,[16],-2.2%
same,inhibition,[17],-0.1%
same,inhibition,[18],0.71%
same,inhibition,[19],0.86%
same,inhibition,[20],2.93%
